Experimental findings from PubChem BioAssay (NCATS) are described below.

Test [1] is described as follows: Confirmation and Secondary Assay for Modulators of Hemoglobin Beta Chain Splicing at IVS2 654 locus (AID 910).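 Also: HeLa cells stably carrying EGFP split by mutant beta-globin IVS2-654 intron; % of control where 0% means no effect.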 The procedure, abridged: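 HeLa cells stably expressing EGFP interrupted by β-globin IVS2-654 intron, seeded overnight in Opti-MEM/2% FCS, then treated 2 days at 37 °C. Restored splicing read as total peak GFP intensity per well by laser scanning cytometry (488 nm excitation, 500–520 nm emission); 500 nM antisense PNA as control.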

The nature of test [2]: Confirmation and Secondary Assay for Modulators of Hemoglobin Beta Chain Splicing at IVS2 705 locus (AID 930).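 Also: HeLa cells stably expressing the EGFP-705 splicing reporter; GFP fluorescence per well restored by corrected splicing of the IVS2-705 intron in EGFP; % of control where 0% means no effect.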 In short, it runs like this:
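Fluorescence gain (488 nm laser, 500-520 nm PMT) reflects restored correct splicing of a mutant IVS2-705 intron inside EGFP in stably transfected HeLa cells after 2-day compound treatment.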

The target of test [3] is ATP-dependent 6-phosphofructokinase (Trypanosoma brucei brucei) (UniProt O15648). Briefly: qHTS Assay to Find Inhibitors of T. brucei phosphofructokinase: hit validation (AID 492961).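 Also: luminescence reports ADP formed as PFK phosphorylates fructose-6-phosphate with ATP; % is scaled to controls: 0 for no effect and ±100 for the full control effect.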 In short, it runs like this: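 Inhibition of parasite PFK is measured as reduced ADP formation, quantified via luciferase after ATP depletion. Assay used 0.1 mM ATP, 0.5 mM F6P, 1.25 nM enzyme, 45 min incubation.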

For test [4], the target named is Luciferin 4-monooxygenase (Photinus pyralis) (UniProt P08659). Briefly: Biochemical firefly luciferase enzyme assay for NPC (AID 624030).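 Also: purified P. pyralis luciferase at 10 nM with luciferin and ATP substrate; 0% = DMSO and -100% = full luciferase inhibition by PTC124 control; nearly all actives have a fitted effect of over 70% in size.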 The procedure, abridged: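 Purified P. pyralis luciferase at 10 nM in 50 mM Tris Acetate (final), luminescence read within 5 minutes of enzyme addition to compounds. Activity normalised to PTC124 versus DMSO; concentration-response curves classed by r2, magnitude and activity.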

Test [5] can be described thus: qHTS of pediatric cancer cell lines to identify multiple opportunities for drug repurposing: Primary screen for TC32 cells (AID 1347089). Also: % is scaled to controls: 0 for no effect and ±100 for the full control effect; nearly all actives have a fitted effect of over 60% in size. The procedure, abridged: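 TC32 cells, 500-1,000/well in growth medium, compound-treated 48 h at 37 °C; viability from CellTiter-Glo luminescence. Primary screen: MIPE 11-point (0.78 nM–46 µM final), NPC 8-point (0.59 nM–46 µM final); confirmatory at 11-point dilutions.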
A general note: qHTS replaces the single test concentration by a dilution series.

Test [6] in a line: qHTS of pediatric cancer cell lines to identify multiple opportunities for drug repurposing: Primary screen for RD cells (AID 1347104). Also: potency is read from the fitted curve at half-maximal effect; nearly all actives have a fitted effect of over 55% in size. The note with it: RD rhabdomyosarcoma viability, CellTiter-Glo luminescence, 48 h. In short, it runs like this: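 Readout: CellTiter-Glo luminescence, 48 h treatment. Controls DMSO (neutral) and bortezomib 2.3 µM final (positive). Potency and efficacy taken from primary-screen concentration-response curves.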

The next test concerns MCC-13. Briefly: qHTS assay to identify novel small-molecules to repurpose for Merkel cell carcinoma treatment (AID 1296009). Also: % is scaled to controls: 0 for no effect and ±100 for the full control effect; nearly all actives have a fitted effect of over 60% in size. As to conditions: MCC and control cell lines, CellTiter-Glo viability, 72 h; series mostly up to 46 µM. The procedure, abridged:
(§1)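 Cells were incubated with compound for 72 hr at 37 degree celsius before CellTiter-Glo addition. Luminescence was normalized with no-cell wells as full cytotoxicity and DMSO as baseline.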

In another test the test system is MCC-26. The description is as above. The note with it: MCC and control cell lines, CellTiter-Glo viability, 72 h; series mostly up to 46 µM. The procedure, abridged:
as §1

The nature of test [7]: NCATS anti-infectives library activity on the primary C. elegans qHTS viability assay (AID 1745855; calls by dose curve). In short, it runs like this: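 Viability is taken from GFP fluorescence of PE254-GFP-FLuc C. elegans imaged by laser cytometry over 7 days. Ten L1 worms per well grow at 21 °C on TOP10 E. coli capsules with titrated compound; levamisole marks toxicity.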
The nature of test [8]: Cell Viability - BJ (AID 421; calls by dose curve;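 also: potency is read from the fitted curve at half-maximal effect; cells exposed to compound for 40 hours at 37 °C before readout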). The note with it: BJ fibroblast viability, qHTS. In short, it runs like this: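 Cytotoxicity as drop in intracellular ATP (CellTiter-Glo, 20 min RT) after 40 hr compound exposure of BJ fibroblasts at 37 °C. Titrations scaled between DMSO and 100 uM tamoxifen, Hill-fitted for AC50.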
A short description of test [9]: Cell Viability - Jurkat (AID 426;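 active = dose-dependent loss of cell ATP signal giving a full or clear fitted curve, ranked by lower potency value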; also: potency is read from the fitted curve at half-maximal effect). The note with it: qHTS. In short, it runs like this:
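Seed 5000 Jurkat E6-1 cells/well; add compound; incubate 40 hr at 37 °C; add CellTiter-Glo; wait 20 min at room temperature; read luminescence. Fit concentration-response with Hill equation for AC50.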

Test [10] is described as follows: Cell Viability - Hek293 (AID 427;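 active = compounds whose dose-response curve shows a full or clear partial loss of cell viability, called from curve shape rather than a numeric limit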;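 also: potency is read from the fitted curve at half-maximal effect; cells exposed to compound for 40 hours at 37 °C before reading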). As to conditions: qHTS. In short, it runs like this:
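Luminescent ATP content (CellTiter-Glo, 20 min at room temperature) was measured after a 40 hr, 37 °C compound exposure of HEK293 cells. AC50 values came from Hill-equation fits of qHTS concentration-response data normalized to DMSO and 100 uM tamoxifen.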

A short description of test [11]: Cell Viability - HepG2 (AID 433; calls by dose curve;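 also: potency is read from the fitted curve at half-maximal effect; potency for ATP loss meaning cytotoxicity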). As to conditions: qHTS. The procedure, abridged: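 HepG2 cells, 1500 per well, treated 40 hr at 37 °C in complete medium; viability from intracellular ATP by CellTiter-Glo luminescence. Normalized to DMSO and 100 uM tamoxifen; AC50 from Hill fit of qHTS concentration-response.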
Test [12] in a line: Cell Viability - MRC5 (AID 434; calls by dose curve;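 also: potency is read from the fitted curve at half-maximal effect; potency reflects cytotoxicity seen as loss of intracellular ATP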). As to conditions: MRC5 lung fibroblast viability, qHTS. In short, it runs like this: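 MRC5 normal human lung fibroblasts, 1500 cells/well, exposed to compound for 40 hr at 37 C. Cellular ATP was read by CellTiter-Glo luminescence; data normalized to DMSO and 100 uM tamoxifen, with AC50 from Hill fits.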
Test [13] in a line: Cell Viability - SK-N-SH (AID 435; calls by dose curve;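 also: potency is read from the fitted curve at half-maximal effect; compound exposure lasted 40 h at 37 °C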). The note with it: SK-N-SH neuroblastoma cell viability qHTS. The procedure, abridged:
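SK-N-SH neuroblastoma cells (1500/well) treated 40 h at 37 °C in complete medium; viability read as cellular ATP by CellTiter-Glo luminescence. Normalized to DMSO and 100 uM tamoxifen; AC50 from Hill fits of qHTS concentration-response.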

Test [14] in a line: qHTS assay for small molecule activators of the p53 signaling pathway (AID 651743; active = well fitted activation curve with a large enough effect in the signal ratio, not every such curve was filed as active; the % refers to the signal ratio; also: % of control where 0% means no effect). The note with it: HCT-116 p53RE-bla, beta-lactamase FRET ratio, 16 h; stronger effect = higher value. In short, it runs like this:
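HCT-116 p53RE-bla, 4,000 cells/well; 5 h settle; cpd/DMSO 16 h, 37 C; LiveBLAzer B/G 2 h RT; fluorescence intensity.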

A short description of test [15]: qHTS assay for small molecule disruptors of the mitochondrial membrane potential - 1 hr assay (AID 651754; calls by dose curve; also: potency is read from the fitted curve at half-maximal effect; nearly all actives have a fitted effect of over 35% in size). The procedure, abridged:
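Steps: seed HepG2 cells and let attach overnight; pin-transfer compound or vehicle; incubate 1 hr at 37C; add Mito-MPS dye for 30 min; read two-channel fluorescence for monomer and aggregate forms.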

Test [16] can be described thus: qHTS assay for small molecule disruptors of the mitochondrial membrane potential - 5 hr assay (AID 651755; calls by dose curve; also: potency is read from the fitted curve at half-maximal effect; nearly all actives have a fitted effect of over 40% in size). As to conditions: JC-1-type ratio dye. In short, it runs like this: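 HepG2 cells (2,000/well), attached overnight, exposed to compound 5 hr at 37C, then Mito-MPS dye 30 min. Fluorescence read for monomers (490/535 nm) and aggregates (540/590 nm).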
Test [17] is described as follows: qHTS assay for environmental chemicals that activate the Aryl hydrocarbon Receptor (AhR) signaling pathway (AID 651777). Also: % of control where 0% means no effect; nearly all actives have a fitted effect of over 15% in size. As to conditions: 1A2-DRE human hepatoma cells, luciferase, 24 h; stronger effect = higher value. In short, it runs like this:
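Reporter gene assay: hepatoma cells with DRE/CYP1A2-luciferase, 24 hr compound incubation at 37 C, 5% CO2, luminescence after One-Glo (30 min, RT).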

Test [18] can be described thus: qHTS assay for small molecule agonists of the antioxidant response element (ARE) signaling pathway measured by Nrf2-dependant transcriptional activity - cell viability counter screen (AID 720653; active = well fitted curve in the direction sought with a large enough effect in the repeat runs; an effect the other way counts as inactive or inconclusive; also: % is scaled to controls: 0 for no effect and ±100 for the full control effect). The note with it: ARE-bla HepG2 viability, CellTiter-Glo ATP luminescence, 16 h; max response: stronger effect = lower value. In short, it runs like this: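 ARE-bla HepG2 cells treated with compounds for 16 h at 37C; this counter screen measures viability as intracellular ATP by CellTiter-Glo luminescence after 30 min at room temperature.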

Values joined by “and” are separate entries in the source; they are usually repeats but may differ in a detail not shown here. Equal values may be shown once. Values without a mark were called inactive. Results filed as inconclusive are left out. Active and inactive are the calls of the source. Unless noted, calls follow the shape of the dose curve; as a rule, active = well fitted curve in the direction sought with a large enough effect; inconclusive = small, poorly fitted or top-dose-only effect, or another doubt; inactive = no such curve, though single readings can be large; an effect the other way counts as inactive or inconclusive.

Sequence of Luciferin 4-monooxygenase (Photinus pyralis) (P08659 whole entry, looked up): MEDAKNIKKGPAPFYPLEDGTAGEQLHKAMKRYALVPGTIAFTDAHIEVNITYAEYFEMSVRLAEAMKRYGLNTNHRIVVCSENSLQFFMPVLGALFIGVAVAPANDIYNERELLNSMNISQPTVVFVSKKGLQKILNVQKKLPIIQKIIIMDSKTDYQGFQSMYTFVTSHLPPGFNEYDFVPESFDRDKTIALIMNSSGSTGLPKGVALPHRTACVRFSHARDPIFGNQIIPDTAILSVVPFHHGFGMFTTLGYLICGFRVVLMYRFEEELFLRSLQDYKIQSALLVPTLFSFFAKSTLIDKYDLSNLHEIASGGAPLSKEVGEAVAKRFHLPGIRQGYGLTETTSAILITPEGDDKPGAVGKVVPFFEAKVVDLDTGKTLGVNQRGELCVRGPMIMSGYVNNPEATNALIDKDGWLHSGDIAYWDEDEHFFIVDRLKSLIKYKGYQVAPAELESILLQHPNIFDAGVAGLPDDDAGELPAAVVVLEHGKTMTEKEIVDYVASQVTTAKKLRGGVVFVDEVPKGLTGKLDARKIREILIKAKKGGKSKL
Sequence of ATP-dependent 6-phosphofructokinase (Trypanosoma brucei brucei) (O15648 whole entry, looked up): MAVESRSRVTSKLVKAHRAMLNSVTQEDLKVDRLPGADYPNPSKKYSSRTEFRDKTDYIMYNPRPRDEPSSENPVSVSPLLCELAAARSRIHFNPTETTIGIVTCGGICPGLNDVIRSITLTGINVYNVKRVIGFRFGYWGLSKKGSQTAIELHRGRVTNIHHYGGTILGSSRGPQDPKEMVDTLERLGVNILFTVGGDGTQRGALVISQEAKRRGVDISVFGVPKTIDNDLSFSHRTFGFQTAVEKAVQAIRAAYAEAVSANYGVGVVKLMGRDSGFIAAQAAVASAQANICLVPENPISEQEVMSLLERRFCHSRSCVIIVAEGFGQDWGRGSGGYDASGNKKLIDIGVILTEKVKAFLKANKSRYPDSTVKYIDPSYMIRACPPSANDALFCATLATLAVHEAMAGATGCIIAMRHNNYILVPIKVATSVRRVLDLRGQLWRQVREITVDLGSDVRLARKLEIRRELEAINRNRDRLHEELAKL

Turning to `CCCCC(=O)N(Cc1ccc(-c2ccccc2-c2nn[nH]n2)cc1)C(C(=O)O)C(C)C` (stereo not given), the result in [1], in [2] and in [3] was inactive. The Potency entry in [4] was “inactive”.
Turning to `CS(=O)(=O)c1ccc(-c2cn3ccccc3n2)cc1`, the compound was classed as inactive (in test [5]; in the test on MCC-13; in the test with MCC-26). Besides, in [6], the Potency is 23.7 µM (active).
Take `N#C[C@@H]1C[C@@H]2C[C@@H]2N1C(=O)[C@@H](N)C12CC3CC(CC(O)(C3)C1)C2`: the Potency entry in test [7] is “inactive”.
For `Nc1ccc(N)c([N+](=O)[O-])c1`, the Potency in [8], in test [9], in test [10], in [11], in [12] and in test [13] was greater than 92 µM in each case. Further, the Potency in [15] and in test [16] was 29.8 µM (active) throughout. Moreover, the activation in test [14] is -0.975% and -0.0594%; in [17], 3.75%. Besides, the max response in test [18] was -19.5% and -28.1%.
